Structures are written as SMILES. Hit rate of the full screen: of about 330,000 compounds, about 1,900 (0.58%) were called active. Not shown: some 4% with an inconclusive outcome. Only a sample is shown. Potency and affinity values are given separately. Unmarked numbers belong to inactive results. Cut-off read from the data, not from the text of the source: inconclusive = inhibition above about 70% without an active follow-up result; inactive = below that.

The nature of the assay: M. tuberculosis growth inhibition, HTS (AID 449762).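 Note: bacterial growth assessed after seven days of incubation.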 The note with it: M. tuberculosis H37Rv growth inhibition, 7H9 media; at 25 µM; stronger effect = higher value.
One may read the inhibition as the drop in the measured response relative to a control, in per cent. Consider `c1ccc2c(C3=NNC(=NC4CC4)SC3)c[nH]c2c1`, for which the inhibition was -4.02%.
On to `Cc1cc(C2=NNC(=NC3CC3)SC2)c(C)n1-c1c(C)n(C)n(-c2ccccc2)c1=O`, for which the inhibition was 0.5%.
In the case of `CCN=C1NN=C(c2c[nH]c3ccccc23)CS1`, the inhibition is 0.3%.
Next, `CN=C1NN=C(c2cc(C)n(-c3c(C)n(C)n(-c4ccccc4)c3=O)c2C)CS1`: 10.5%; `COc1ccc(CC(=O)Nc2ccc(C#N)c(Cl)c2)cc1S(=O)(=O)N1CCOCC1`: 3.7%; `COc1ccnc(Oc2ccc(F)cc2)c1C(=O)N/C=N/OCc1cccc(F)c1`: 24.6%.
Next, `NC(=O)CSc1nc(N)c2c3c(sc2n1)CCCCC3`: 42.6%.
Next, `CCCSc1nnc2n(C)c(=O)c3c4c(sc3n12)CCC4`: 9.4%; `C=C(C)CSc1nnc2n(C)c(=O)c3c4c(sc3n12)CCC4`: 4.7%; `CC(=O)N1CCN(c2nc(C)nc3sc4c(c23)CCC(C)C4)CC1` (configuration not stated): -0.41%.
As for `Cc1nc(N2CCN(C(=O)c3cnccn3)CC2)c2c3c(sc2n1)CC(C(C)(C)C)CC3` (configuration not stated), the inhibition is -2.07%.
Take `CC(C)(C)C1CCc2c(sc3nc(SCC(=O)O)nc(N)c23)C1` (configuration not stated): the inhibition was 6.02%.
For the compound `CC(C)(C)[C@H]1COC(=O)[C@@H](Cc2ccc(F)cc2)C/C=C\C[C@@H](CC(=O)N[C@@H](CO)Cc2ccccc2)C(=O)N1`, the inhibition was -8.38%.
Next, `Cc1cc(OCC(=O)NCCCN2CCOCC2)c2c(C)cc(=O)oc2c1`: 3.65%; `O=C(Cc1c(Cl)cccc1Cl)N1CCN(Cc2ccccc2)CC1`: 7.3%.
Next, `C/C(=N\NC(=O)c1ccc(Cn2cc(Br)cn2)o1)c1cccc(NC(=O)C(C)(C)C)c1`: -8.27%; `COc1cccc(CN(C)CC(=O)Nc2ccccc2C(=O)Nc2ccccc2)c1OC`: -3.55%.
Next, `CN(CC(=O)Nc1ccc(F)cc1)C(=O)COC(=O)c1cc(S(=O)(=O)N(C)C)ccc1N1CCCC1`: 0.17%.
Take `CCc1ccc2[nH]c(C(=O)Nc3ccc(C)c(F)c3)cc2c1`: the inhibition is 6.38%.
Take `Cc1cc(C)c2cc(C(=O)Nc3ccc4c(c3)OCO4)[nH]c2c1`: the inhibition is -1.94%.
Next, `Cc1cccc(NC(=O)C2CCN(S(=O)(=O)c3c(C)noc3C)CC2)c1`: 8.96%.
Next, `c1cc[n+](CCC[n+]2ccccc2)cc1`: 1.9%; `c1cc[n+](CCCC[n+]2ccccc2)cc1`: -7%.
Next, `O=C(Nc1ccc(F)cc1)c1cnc(-c2ccccc2)nc1-c1ccccc1`: -11.2%; `CCCOc1ccc2[nH]c(C(=O)N/N=C/c3cc(OC)c(OC)c(OC)c3)cc2c1`: 4.27%.
For the compound `CCOc1ccc(CCNC(=O)Cc2ccc(NC3=NC4CS(=O)(=O)CC4S3)cc2)cc1` (configuration not stated), the inhibition was -10.9%.
As to `COCCn1c(=NC(=O)CSC(C)=O)sc2cc(OC)ccc21`, the inhibition was -1.47%.
As for `CS(=O)(=O)c1ccc(C(=O)NCc2ccccc2F)cc1`, the inhibition is -1.2%.
Next, `CS(=O)(=O)c1ccc(C(=O)NC(Cc2ccccc2)c2ccccc2)cc1` (configuration not stated): -2.61%; `Cn1cc(C(=O)N2CCCCC2)c2ccccc21`: 5.24%.
Next, `CCCCC[C@@H]1C=C(C(=O)O)[C@H](c2cccc(C)c2)N1S(=O)(=O)c1ccc(C)cc1`: 9.09%; `S=C(NCCNC(=S)Nc1ccccc1)Nc1ccccc1`: -0.85%; `COc1ccc(C(CNc2nc(-c3cccnc3)nc3ccccc23)N(C)C)cc1` (configuration not stated): -3.31%.
Turning to `COC(=O)C1=C(C)N(C)C(=S)NC1c1c(OC)ccc2ccccc12` (configuration not stated), the inhibition was 8.17%.
Next, `O=C1NCN(c2ccccc2)C12CCN(c1nnnn1-c1ccccc1)CC2`: -2.38%.
Turning to `O=C1NCN(c2ccccc2)C12CCNCC2`, the inhibition is -2.9%.
As to `COc1ccc(S(=O)(=O)N(C)CC(=O)NC2CCCC2)cc1OC`, the inhibition is -0.73%.
Turning to `Cc1ccc(-c2ccccc2NC(=O)C2C3C=CC(C3)C2C(=O)O)o1` (configuration not stated), the inhibition is 3.02%.
Next, `CC(=O)Nc1cccc(NC(=O)C2C3C=CC(C3)C2C(=O)O)c1` (configuration not stated): 1.17%; `CCCCOc1ccc(C(=O)N2CCN(c3ccc(N4CCOCC4)nn3)CC2)cc1`: 37.3%.
For the compound `CNC1=C([N+](=O)[O-])CC([N+](=O)[O-])=C(N2CCNCC2)N1C`, the inhibition is 1.39%.
Turning to `Cc1nn(Cc2ccccc2)c(Cl)c1C(=O)OCC(=O)NC(=O)NC12CC3CC(CC(C3)C1)C2`, the inhibition is 3.45%.
Next, `CC1CCc2nc3ccccc3c(C(=O)OCC(=O)NC3CCS(=O)(=O)C3)c2C1` (configuration not stated): 9.92%; `Cc1c2ccccc2nc2ccccc12`: 21.6%.
Next, `CCOC(=O)c1cc(-c2ccc(N3CCOCC3)cc2)nn1-c1ccccc1C(=O)O`: -2.68%; `CCOC(=O)c1cc(-c2ccc(N3CCOCC3)cc2)nn1-c1ccc(F)cc1F`: 30.5%.
Next, `COc1ccccc1N1CCN(c2nnc(-c3ccc(F)cc3)c3ccccc23)CC1`: -0.63%; `COc1cc(C(=O)N/C(=C\c2cn(S(=O)(=O)N(C)C)c3ccccc23)C(=O)N2CCCC2)cc(OC)c1OC`: 7.41%.
For the compound `COc1cc(/C=N/n2cc(-c3ccccc3)[nH]c2=S)cc(OC)c1O`, the inhibition was -4.41%.
Take `Cc1ccc(-n2cnc3scc(-c4cccs4)c3c2=O)cc1`: the inhibition was 9.75%.
Turning to `O=c1cc(/C=C/c2ccccc2)oc2c1ccc1ccccc12`, the inhibition was -0.73%.
As to `O=c1cc(-c2ccccc2)oc2ccccc12`, the inhibition was -7.12%.
`CN1CCCN(C(=O)c2cc(-c3ccc(Cl)c(Cl)c3Cl)nc3ccccc23)CC1`: the inhibition was 5.52%.
Next, `CCOCCCNC(=O)C(NC(=O)Cc1cccs1)c1ccc(OC)cc1` (configuration not stated): 3.59%; `CCOC(=O)c1sc(C)c2c(=O)n(CCc3ccccc3)nnc12`: -10.6%.
On to `CCOC(=O)c1sc(C)c2c(=O)n(CC)nnc12`, for which the inhibition was -7.87%.
Next, `COC(=O)C1=C(C)N(CCCC(=O)O)C(=O)NC1c1ccc(Br)cc1` (configuration not stated): 2.77%.
Next, `COCCn1cc(C(=S)N2CCCCC2)c2ccccc21`: 5.15%.
Next, `CCOc1ccc(NS(=O)(=O)c2ccc(C(=O)NCCN3CCOCC3)cc2)cc1`: -3.65%; `NC(=S)N/N=C/c1ccc(-c2cc(Cl)cc(Cl)c2)o1`: -4.69%.
`CCNC(=S)N/N=C/c1ccc(-c2ccccc2)o1`: the inhibition was -5.23%.
Next, `CC(=O)N1CCN(C(=O)C(Cc2ccccc2)NC(=O)c2ccccc2)CC1` (configuration not stated): -1.96%.
Turning to `COc1cc(CSC)nc(-c2ccccc2)n1`, the inhibition is -6.71%.
Next, `CC(=O)N1N=C(c2ccc(Cl)cc2)CC1c1ccc([N+](=O)[O-])cc1` (configuration not stated): -2.62%.
`CC1(O)CC(c2ccc(Cl)cc2)=NN1C(=O)c1ccc(Cl)cc1` (configuration not stated): the inhibition is 47.7%.
Next, `CC(=O)Nc1ccc(NC(=O)CCn2c(=S)oc3ccccc32)cc1`: 0.4%.
Regarding `Cc1cccc(C)c1NC(=S)N(Cc1ccccc1)Cc1cccnc1`, the inhibition was -3.48%.
Next, `O=C(O)[C@@H]1[C@@H]2C[C@@H]2CN1c1ncccc1[N+](=O)[O-]`: -3.12%.
Next, `CN1C(=O)N(C)c2cccc3cccc1c23`: 7.44%; `CN1C(=O)N(C)c2ccc(Br)c3cccc1c23`: -5.58%; `O=C(c1cc2c(=O)n3ccccc3nc2s1)N1CCN(c2cccc(Cl)c2)CC1`: 5.56%.
For the compound `CC(=O)c1nn(-c2ccccc2)cc1C(=O)c1ccc(C)cc1`, the inhibition was 2.07%.
In the case of `COc1ccc2oc(-c3ccc(C)c(NC(=O)CSc4ccc(Cl)cc4)c3)nc2c1`, the inhibition was -3.67%.
Next, `Cc1ccc(/C=C2\SC(=S)N(CCC(=O)NNC(=O)c3ccc(O)cc3)C2=O)cc1`: 3.42%; `Cc1cccc(C2=N/C(=C\c3cccnc3)C(=O)O2)c1`: -3.98%.
`Cc1ccccc1C1=N/C(=C/c2cccs2)C(=O)O1`: the inhibition is 61%.
Next, `CCOC(=O)N=Nc1c(O)n(CC(=O)OC)c2ccccc12`: -0.16%; `CCCSc1nc2c(cnn2-c2ccc(Cl)cc2)c(=O)[nH]1`: 6.95%; `O=C(NNC(=O)c1cc(S(=O)(=O)N2CCOCC2)c(Cl)cc1Cl)c1ccccc1F`: 0.47%.
Next, `Cc1nn(Cc2ccccc2)c(C)c1C(=O)OCC(=O)Nc1cc(S(C)(=O)=O)ccc1Cl`: 6.17%; `O=C(Nc1ccc(F)cc1)N1CCN(c2ccc3nnc(-c4ccc(F)cc4)n3n2)CC1`: -4.53%.
Next, `O=C(Nc1ccccc1Cl)N1CCN(c2ccc3nnc(-c4ccc(F)cc4)n3n2)CC1`: 22.4%; `CC1=C(C(=O)NC(C)c2ccccc2)C2(CCC(C)CC2)OC1=O` (configuration not stated): -6.81%.
`Cc1cc(/C=C(\C#N)C(=O)NCc2ccccc2)cc(C)c1O`: the inhibition was -9.9%.
Next, `CCOc1cc(CNCc2ccc3c(c2)OCO3)ccc1OC`: -2.37%; `COc1ccc(CCNC(=O)CSc2ncc(C(=O)Nc3ccccc3)c(=O)n2C)cc1`: -4.13%; `Cc1cccc(NC(=S)N(CCCN2CCCC2)Cc2cccn2Cc2ccc(Cl)cc2)c1`: 42.3%.
Next, `COc1cccc(NC(=S)N(CCCN2CCCC2)Cc2cccn2Cc2ccc(Cl)cc2)c1`: 6.09%.
As for `CN(C)N1C(=O)/C(=C/c2ccco2)SC1=Nc1ccccc1`, the inhibition was -2.31%.
On to `ClC1(CNc2ccccc2)CCN(Cc2ccccc2)CC1`, for which the inhibition is -3.08%.
For the compound `OC1(c2ccccc2)CCN(Cc2ccccc2)CC1`, the inhibition is -0.23%.
Next, `CCOC(=O)N1CCC2(CC1)C(C#N)=C(N)OC1=C2C(=O)CC(C)C1` (configuration not stated): -8.64%.

The values are drawn from PubChem BioAssay AID449762 (Southern Research Specialized Biocontainment Screening …, 2010).
